# The full ranking holds about 33,000 sequences; the median of “E-score (-0.5 to 0.5)” is about -0.054, and the highest 2% start at about 0.39. For the sample, the highest values were picked, then their nearest neighbours and some sequences at random.
# Biological target: Ylr278c (UniProt Q05854)
# Assay: PBM E-score (8-mer binding enrichment) (E-score (-0.5 to 0.5)); higher = stronger / more preferred TF binding
# Conditions: protein concentration: 200 nM; construct: GST-DNA-binding domain
# Protocol: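 Universal 'all 10-mer' protein binding microarrays (Agilent AMADID 015681) probed with GST-tagged S. cerevisiae TFs (full-length or DBD) made by in vitro transcription/translation (PURExpress), about 100-200 nM. Bound TF was detected with fluorescent anti-GST. Each ungapped 8-mer (which stands for itself and its reverse complement) is scored by the PBM enrichment score (E-score), a modified Wilcoxon-Mann-Whitney statistic from -0.5 to +0.5, computed with the Universal PBM Analysis Suite. Scale: above 0.35 generally sequence-specific binding.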
# UniProt Q05854, sequence (Q05854 whole entry): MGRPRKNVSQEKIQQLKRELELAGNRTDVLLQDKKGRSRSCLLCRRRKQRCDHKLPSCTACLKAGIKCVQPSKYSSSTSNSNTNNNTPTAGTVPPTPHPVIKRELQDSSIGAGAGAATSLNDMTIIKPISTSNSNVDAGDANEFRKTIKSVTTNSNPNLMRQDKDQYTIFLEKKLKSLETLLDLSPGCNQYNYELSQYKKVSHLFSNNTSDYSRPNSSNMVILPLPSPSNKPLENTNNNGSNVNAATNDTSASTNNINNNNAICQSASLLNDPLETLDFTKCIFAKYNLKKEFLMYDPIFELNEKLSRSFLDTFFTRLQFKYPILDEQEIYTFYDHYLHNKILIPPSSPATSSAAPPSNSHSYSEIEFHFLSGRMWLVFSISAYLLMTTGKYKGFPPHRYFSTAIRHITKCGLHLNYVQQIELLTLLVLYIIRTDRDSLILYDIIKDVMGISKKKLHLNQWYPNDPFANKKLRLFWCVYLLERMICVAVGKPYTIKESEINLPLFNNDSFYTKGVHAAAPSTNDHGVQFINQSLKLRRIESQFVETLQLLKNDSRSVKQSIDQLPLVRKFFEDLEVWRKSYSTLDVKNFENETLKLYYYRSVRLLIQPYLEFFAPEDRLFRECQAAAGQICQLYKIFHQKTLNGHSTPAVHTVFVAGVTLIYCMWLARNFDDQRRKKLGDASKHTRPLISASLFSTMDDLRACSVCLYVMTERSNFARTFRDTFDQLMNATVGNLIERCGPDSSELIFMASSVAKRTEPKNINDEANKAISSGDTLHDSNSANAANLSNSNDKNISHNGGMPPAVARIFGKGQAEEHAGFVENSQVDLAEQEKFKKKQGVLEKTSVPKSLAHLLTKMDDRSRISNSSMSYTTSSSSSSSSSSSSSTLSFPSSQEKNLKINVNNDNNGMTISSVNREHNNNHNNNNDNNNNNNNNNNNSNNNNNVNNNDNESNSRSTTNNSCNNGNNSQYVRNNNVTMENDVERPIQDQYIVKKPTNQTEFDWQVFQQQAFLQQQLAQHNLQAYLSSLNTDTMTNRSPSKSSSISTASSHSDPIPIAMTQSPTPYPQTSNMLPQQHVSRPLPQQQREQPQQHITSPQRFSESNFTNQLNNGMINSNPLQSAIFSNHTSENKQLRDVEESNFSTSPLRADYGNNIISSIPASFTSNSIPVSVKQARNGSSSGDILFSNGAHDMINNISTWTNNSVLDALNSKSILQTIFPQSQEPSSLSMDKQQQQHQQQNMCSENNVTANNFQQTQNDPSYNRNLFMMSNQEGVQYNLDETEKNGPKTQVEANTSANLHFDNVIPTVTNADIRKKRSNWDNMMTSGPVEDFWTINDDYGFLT
row,Sequence,PBM E-score
1,CCAGGCAC,-0.0214
2,CCCTCGGA,0.394
3,CCGCTTGC,0.217
4,AGACGGAG,0.392
5,CGGGCCCG,0.398
6,ACTCTAAT,-0.121
7,CGTCGGTC,0.215
8,ATCTCCCA,0.0776
9,CGTTCGCC,0.145
10,ATCCCCGG,0.425
11,CCCGGACA,0.405
12,CTACCGGA,0.348
13,CCAGTAGC,0.181
14,ATGCCGGA,0.456
15,CGAGAATA,0.0398
16,CATATGGC,-0.0951
17,CATTCTCC,0.191
18,AAGCTCCC,-0.139
19,CCGATCGG,0.43
20,GAATGCAA,0.00843
21,AATCCCGT,0.346
22,AGGTAGCA,-0.197
23,CGACTGAC,-0.171
24,ATCCGTCC,0.18
25,CTCCCGGC,0.356

row,Sequence,PBM E-score
1,AAGACAGC,-0.0488
2,TAATCGTA,-0.186
3,AACGGAGG,0.3
4,AACTTATA,0.0873
5,CTCTTTTC,-0.0672
6,CTCAGAAA,-0.257
7,TGCCGTAA,-0.0603
8,TACGGAAA,0.3
9,ATGGCTGG,-0.209
10,ACGATGCA,-0.0494
11,ACTTCAGG,-0.0351
12,GGGCTCAA,-0.00819
13,AGCGGAGG,0.302
14,CAATGGTG,-0.248
15,GAGGAGCC,-0.0931
16,AACCTAGG,-0.102
17,CATGTACG,-0.0652
18,AGACGGAA,0.238
19,GTCGGATA,0.312
20,GATTCTAC,0.107
21,CCAGAGCG,-0.00204
22,CGATCGGA,0.44
23,TCGGGAAA,0.35
24,ATATCCGA,0.387
25,ATGGCTGA,-0.344

row,Sequence,PBM E-score
1,ACTAGTGG,-0.0388
2,CAGCCGGC,0.296
3,CCGAGACG,0.134
4,GTCCGATA,0.414
5,GTCGTCGA,-0.121
6,CATCCATA,-0.123
7,CGAGCGGA,0.381
8,GCGGCGGA,0.453
9,CATAGCCA,-0.115
10,AAACAGAA,-0.207
11,TTCGGAAA,0.419
12,CTCCCGGA,0.398
13,GGATGCCA,-0.277
14,ATAACTGG,-0.0346
15,ACTAGCCT,-0.0654
16,CAACCGGA,0.414
17,AGGTCCGC,0.333
18,AACCGGTG,0.282
19,GAATCCGA,0.368
20,AGGGTGCC,-0.211
21,GTTCTAGA,0.0109
22,CGACCTAG,0.02
23,GACTCCGC,0.426
24,CCTAGCAG,-0.268
25,AATAGATT,-0.0366

row,Sequence,PBM E-score
1,GAAACTTC,0.0593
2,CTACGGCC,0.123
3,AAACCGGC,0.356
4,AATCTCCT,0.0721
5,CGCAATTA,0.23
6,CCACCGGC,0.295
7,AGGCCGGG,0.258
8,AGGTTCAG,0.0375
9,ACCACTTA,-0.0492
10,CACGCCGA,0.211
11,GTCAACTA,-0.084
12,ACCTCCAA,-0.209
13,CACTACGG,0.201
14,ACTCTTCA,-0.191
15,CTCTACTA,-0.245
16,ATGTCGGG,0.222
17,GTCCGAGA,0.416
18,TACGGAGA,0.386
19,ACGCCGCC,0.279
20,AACCGGAT,0.367
21,AAGTCCAT,-0.0494
22,ATGACGAG,-0.153
23,AAGTCCGT,0.433
24,AAGGGTCC,0.216
25,GGACACCA,0.0663

row,Sequence,PBM E-score
1,ACTCATCC,-0.0863
2,AGCGAAGG,-0.0577
3,GACGGAAA,0.35
4,AGAGATGC,-0.0846
5,CCGGGATC,0.411
6,TCCTCCAA,-0.245
7,CGCCGAAA,0.358
8,ATGCTACG,-0.0841
9,CCGGCGGA,0.456
10,ATGCAGCG,0.0411
11,GGGGTCAC,-0.0137
12,CTCTTCTC,-0.106
13,ATGCTCCC,-0.0848
14,AACCCCGG,0.458
15,ATGGATCG,0.166
16,GTCAGATA,-0.151
17,AGTAAGTG,-0.128
18,AACGCCGG,0.424
19,CGCGTTAA,0.0131
20,CGGGCTGC,0.118
21,CGGAACAA,0.427
22,AAGCCGGC,0.372
23,GGGATTTA,0.287
24,GTTTCTGA,0.0572
25,TAGTCCAA,-0.0998

row,Sequence,PBM E-score
1,AACACCTC,-0.251
2,AGCATTGC,-0.106
3,CCTCTCCG,0.333
4,ACTAGCTC,-0.157
5,CTCCGTTC,0.394
6,GTACTTTA,-0.191
7,CTCGGAGA,0.449
8,ATTTAAAA,0.114
9,ACCCCGAT,0.426
10,CGTGGTAG,-0.0716
11,ACGGAGCC,0.385
12,CGGAAAAG,0.373
13,AATGGGTG,-0.0286
14,CGGAGCGC,0.391
15,CTGCGGAC,0.221
16,GCCTATAA,-0.116
17,CCGGATCC,0.42
18,AGAGTTGG,-0.115
19,CAGGAGGC,-0.0031
20,AGTTCCGA,0.43
21,ATGCTTCC,-0.0282
22,GGGCGTTA,-0.101
23,CGGACCGC,0.392
24,CGGACTTC,0.473
25,CTATCGGC,0.239

row,Sequence,PBM E-score
1,AATATGCC,-0.0168
2,CGGACTAA,0.423
3,CCTATCAC,-0.119
4,AATAGATA,-0.126
5,GTGGGAAC,-0.189
6,ATGGCTAC,-0.185
7,AAGTCCTA,0.0365
8,AAGTCCTG,-0.106
9,ATAGTCCA,-0.109
10,ACGCTACT,0.0556
11,TCAATTCA,-0.0799
12,ATTCGGCC,0.284
13,CTCCTATC,-0.0262
14,GCATCGGC,0.308
15,AACTCCGG,0.497
16,GACTCCAA,-0.221
17,AGTTGTGG,-0.0534
18,GACTGGGA,0.0171
19,CATAGGAG,-0.136
20,CAGCTCCC,-0.153
21,CACTAAAG,-0.169
22,GTCTGCGA,-0.207
23,ATGCGCTC,-0.034
24,GTCCCGCA,0.163
25,TCTCCGCA,0.407

row,Sequence,PBM E-score
1,GGGAGCAC,0.0245
2,GTGTACGA,-0.00044
3,AGCGCGGA,0.325
4,AAACTCCG,0.496
5,CGGATCGA,0.19
6,GTCAGCAA,-0.18
7,CGAACTCA,-0.0578
8,CCGGACCG,0.426
9,GAAAGCAA,0.145
10,AACTGCCA,-0.249
11,CTTCCGCC,0.343
12,AGATCGGA,0.43
13,ATCCGAAT,0.395
14,GGAATTCA,0.183
15,CCGTCGTA,0.0447
16,CATTGGGA,-0.198
17,ATGGTGTG,-0.23
18,CGCCGATC,0.377
19,TAGTCCGA,0.415
20,CAATGGGC,-0.106
21,CGTGATGC,0.073
22,CATGGCCG,0.224
23,CAAGCCGG,0.263
24,AGGAGACA,-0.0751
25,AGCGGAAG,0.305

row,Sequence,PBM E-score
1,AGCATAGG,-0.11
2,GAACGATC,0.041
3,CGTCCACC,-0.00012
4,GAGTCCGC,0.363
5,ATGGAGCG,-0.0671
6,CACGGAAA,0.328
7,AATTCGGG,0.215
8,GACCCGGA,0.391
9,AACCTCCT,-0.122
10,CAGTCATG,-0.129
11,GGCCGGAA,0.422
12,CCCTCCGA,0.405
13,CCCTCCGG,0.388
14,CAACCCCC,-0.0384
15,TCCCTTAA,-0.263
16,GTTTCGAA,-0.0713
17,CGCGGACC,0.386
18,AGTCCGAT,0.458
19,CAGATAAC,0.123
20,ATCCGACC,0.234
21,AGGCATTA,-0.134

# Reference: the supplement of paper PMC3334620
